From article PMC7862700, “An all-to-all approach to the identification of sequence-specific readers for epigenetic DNA modifications on cytosine” come the findings set out here.

Assay in all cases: DAPPL (digital affinity profiling via proximity ligation, sequencing); 10 mM Tris-HCl pH 7.5, 50 mM NaCl, 1 mM DTT, 4% glycerol, room temperature, 30 min; GST-TFs on glutathione beads, 16-mer random dsDNA library, 0.1% formaldehyde crosslink after washing; high values mean tight binding
What all share (details): protein: recombinant; tags: N-terminal GST; dsDNA, one strand shown

One test deals with T1, FLI1 (Homo sapiens, UniProt Q01543 1-452).
T1 sequence: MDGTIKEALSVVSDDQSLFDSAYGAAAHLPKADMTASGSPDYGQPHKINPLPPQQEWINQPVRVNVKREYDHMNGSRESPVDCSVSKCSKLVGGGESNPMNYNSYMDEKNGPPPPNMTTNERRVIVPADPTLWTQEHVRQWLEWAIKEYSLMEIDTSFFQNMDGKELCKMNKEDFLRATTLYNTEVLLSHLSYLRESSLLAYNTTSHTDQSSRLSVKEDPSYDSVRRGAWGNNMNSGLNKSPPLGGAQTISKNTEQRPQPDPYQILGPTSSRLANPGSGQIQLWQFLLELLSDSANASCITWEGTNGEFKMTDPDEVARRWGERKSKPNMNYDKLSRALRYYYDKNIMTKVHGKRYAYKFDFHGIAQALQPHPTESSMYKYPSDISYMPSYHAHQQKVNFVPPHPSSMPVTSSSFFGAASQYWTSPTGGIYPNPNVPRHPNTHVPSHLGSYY
The method in brief: (§1)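 Binding signal is given per hexamer as its read frequency for a factor divided by its frequency in the tag-only sample. GST-fused human transcription factors were expressed in yeast, captured on glutathione beads, barcoded with DNA and pooled with that sample, then incubated with 200 nmole of a 16-mer random double-stranded DNA library in Tris/NaCl/DTT/glycerol buffer for 30 min at room temperature. The pools were then washed, crosslinked, proximity-ligated, amplified by PCR and sequenced on an Illumina NextSeq500.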

In a further test the target is T2, ELK1 (Homo sapiens, UniProt P19419 1-428).
T2 sequence: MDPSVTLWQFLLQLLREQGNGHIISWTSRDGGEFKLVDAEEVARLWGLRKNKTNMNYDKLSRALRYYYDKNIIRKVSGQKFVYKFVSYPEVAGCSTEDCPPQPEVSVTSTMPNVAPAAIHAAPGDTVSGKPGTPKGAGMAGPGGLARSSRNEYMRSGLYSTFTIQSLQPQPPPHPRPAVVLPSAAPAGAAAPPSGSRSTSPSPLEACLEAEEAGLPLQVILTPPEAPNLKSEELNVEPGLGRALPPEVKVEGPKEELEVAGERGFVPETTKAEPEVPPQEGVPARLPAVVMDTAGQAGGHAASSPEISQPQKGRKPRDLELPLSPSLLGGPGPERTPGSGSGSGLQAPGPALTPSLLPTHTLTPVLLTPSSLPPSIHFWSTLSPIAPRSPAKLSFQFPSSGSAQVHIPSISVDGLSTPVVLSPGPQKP
The method in brief: as §1

Another test addresses T3, GABPA (Homo sapiens, UniProt Q06546 1-454).
T3 sequence: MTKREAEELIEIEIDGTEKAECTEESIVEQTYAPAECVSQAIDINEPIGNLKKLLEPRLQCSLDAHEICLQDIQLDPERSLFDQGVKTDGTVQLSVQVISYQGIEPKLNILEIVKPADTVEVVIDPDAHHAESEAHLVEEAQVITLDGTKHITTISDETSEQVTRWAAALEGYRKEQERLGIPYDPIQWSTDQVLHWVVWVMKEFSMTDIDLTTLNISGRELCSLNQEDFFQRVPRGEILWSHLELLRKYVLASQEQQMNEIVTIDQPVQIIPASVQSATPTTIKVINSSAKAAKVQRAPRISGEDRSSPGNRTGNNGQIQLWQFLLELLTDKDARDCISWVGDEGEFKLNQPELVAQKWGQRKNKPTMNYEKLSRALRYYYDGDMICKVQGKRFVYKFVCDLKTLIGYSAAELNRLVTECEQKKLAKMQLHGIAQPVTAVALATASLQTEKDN
The gist of the method: as §1

The target in another test is T4, ERG (Homo sapiens, UniProt P11308 1-479).
T4 sequence: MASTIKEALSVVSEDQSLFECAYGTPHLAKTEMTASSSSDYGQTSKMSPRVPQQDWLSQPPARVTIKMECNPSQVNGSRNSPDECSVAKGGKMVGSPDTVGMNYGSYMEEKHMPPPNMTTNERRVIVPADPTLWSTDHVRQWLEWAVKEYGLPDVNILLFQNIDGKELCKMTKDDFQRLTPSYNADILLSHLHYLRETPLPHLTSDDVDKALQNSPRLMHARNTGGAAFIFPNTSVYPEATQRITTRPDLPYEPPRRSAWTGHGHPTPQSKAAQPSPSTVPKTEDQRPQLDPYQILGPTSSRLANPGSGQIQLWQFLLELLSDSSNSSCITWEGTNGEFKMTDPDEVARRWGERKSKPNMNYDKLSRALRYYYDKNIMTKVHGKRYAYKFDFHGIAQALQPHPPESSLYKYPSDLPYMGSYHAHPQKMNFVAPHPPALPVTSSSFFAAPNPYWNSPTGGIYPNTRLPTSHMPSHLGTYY
The gist of the method: as §1

The next test addresses ELF1 (Homo sapiens, UniProt P32519 1-619). The gist of the method:
as §1

In the next test the target is T5, EHF (Homo sapiens, UniProt Q9NZC4 1-300).
T5 sequence: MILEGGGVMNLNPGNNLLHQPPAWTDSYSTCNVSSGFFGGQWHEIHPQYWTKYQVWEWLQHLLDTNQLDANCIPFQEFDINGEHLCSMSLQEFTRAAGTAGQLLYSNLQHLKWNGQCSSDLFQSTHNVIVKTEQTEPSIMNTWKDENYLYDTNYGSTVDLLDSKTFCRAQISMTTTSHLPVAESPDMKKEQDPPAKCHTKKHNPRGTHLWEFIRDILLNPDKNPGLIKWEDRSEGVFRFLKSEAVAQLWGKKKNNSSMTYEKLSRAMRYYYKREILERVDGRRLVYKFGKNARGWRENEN
The method in brief: as §1

The target of the next test is SPI1 (Homo sapiens, UniProt P17947 1-270). The gist of the method: as §1
The target of another test is SPIB (Homo sapiens, UniProt Q01892 1-262). The method in brief:
as §1

A further test has as its target T6, ELK3 (Homo sapiens, UniProt P41970 1-407).
T6 sequence: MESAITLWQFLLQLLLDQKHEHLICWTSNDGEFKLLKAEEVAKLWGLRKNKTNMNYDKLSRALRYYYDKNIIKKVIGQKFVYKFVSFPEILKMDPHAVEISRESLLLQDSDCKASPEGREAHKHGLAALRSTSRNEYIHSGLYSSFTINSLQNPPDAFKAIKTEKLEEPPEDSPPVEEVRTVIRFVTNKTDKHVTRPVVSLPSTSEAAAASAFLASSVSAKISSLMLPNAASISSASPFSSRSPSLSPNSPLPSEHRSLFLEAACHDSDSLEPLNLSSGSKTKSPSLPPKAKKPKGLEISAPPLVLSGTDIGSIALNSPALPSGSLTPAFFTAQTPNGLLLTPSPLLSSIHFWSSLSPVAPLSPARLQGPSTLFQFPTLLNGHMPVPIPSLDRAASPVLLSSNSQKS
The method in brief:
as §1

Sequence of ELF1 (P32519 whole entry): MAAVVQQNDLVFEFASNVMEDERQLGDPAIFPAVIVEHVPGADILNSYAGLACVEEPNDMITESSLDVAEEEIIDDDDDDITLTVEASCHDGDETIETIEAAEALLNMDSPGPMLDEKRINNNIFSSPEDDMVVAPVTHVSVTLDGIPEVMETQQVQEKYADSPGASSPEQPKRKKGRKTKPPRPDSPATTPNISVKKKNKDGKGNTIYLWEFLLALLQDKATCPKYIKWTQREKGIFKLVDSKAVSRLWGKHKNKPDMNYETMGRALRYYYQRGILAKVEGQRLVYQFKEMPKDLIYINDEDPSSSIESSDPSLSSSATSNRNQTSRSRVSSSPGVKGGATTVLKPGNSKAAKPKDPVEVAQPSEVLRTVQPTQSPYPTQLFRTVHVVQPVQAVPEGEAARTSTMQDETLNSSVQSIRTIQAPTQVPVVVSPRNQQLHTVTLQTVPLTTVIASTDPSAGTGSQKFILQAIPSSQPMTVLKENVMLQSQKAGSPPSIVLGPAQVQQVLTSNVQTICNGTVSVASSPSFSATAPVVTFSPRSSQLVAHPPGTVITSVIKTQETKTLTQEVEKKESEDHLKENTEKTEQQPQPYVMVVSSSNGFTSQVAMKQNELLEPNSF
Sequence of SPIB (Q01892 whole entry): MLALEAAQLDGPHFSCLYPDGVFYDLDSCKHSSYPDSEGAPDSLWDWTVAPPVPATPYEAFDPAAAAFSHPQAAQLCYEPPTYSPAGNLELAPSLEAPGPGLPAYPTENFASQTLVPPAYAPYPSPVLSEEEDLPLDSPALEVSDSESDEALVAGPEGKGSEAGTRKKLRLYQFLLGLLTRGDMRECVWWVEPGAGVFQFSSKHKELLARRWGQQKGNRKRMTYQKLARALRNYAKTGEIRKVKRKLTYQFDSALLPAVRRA

As to TCTCTC, the binding signal with FLI1 is 1.37 fold enrichment (6-mer frequency, TF over GST control); with ELK1, 1.27 fold enrichment (6-mer frequency, TF over GST control); with GABPA, 1.36 fold enrichment (6-mer frequency, TF over GST control); with ERG, 1.22 fold enrichment (6-mer frequency, TF over GST control); with ELF1 it was 1.35 fold enrichment (6-mer frequency, TF over GST control); in the test with EHF, 1.36 fold enrichment (6-mer frequency, TF over GST control). For the same sequence, the binding signal is 1.39 fold enrichment (6-mer frequency, TF over GST control) with SPI1; 1.31 fold enrichment (6-mer frequency, TF over GST control) with SPIB; 1.36 fold enrichment (6-mer frequency, TF over GST control) with ELK3.

Regarding TTCATG, the binding signal is 1.35 fold enrichment (6-mer frequency, TF over GST control) in the test with FLI1; 1.26 fold enrichment (6-mer frequency, TF over GST control) in the test with ELK1; 1.35 fold enrichment (6-mer frequency, TF over GST control) with GABPA; 1.28 fold enrichment (6-mer frequency, TF over GST control) with ERG; 1.33 fold enrichment (6-mer frequency, TF over GST control) with ELF1; 1.29 fold enrichment (6-mer frequency, TF over GST control) with EHF. Also, the binding signal is 1.32 fold enrichment (6-mer frequency, TF over GST control) with SPI1; 1.34 fold enrichment (6-mer frequency, TF over GST control) with SPIB; 1.22 fold enrichment (6-mer frequency, TF over GST control) in the test with ELK3.

As to TATGAC, the binding signal with FLI1 is 1.31 fold enrichment (6-mer frequency, TF over GST control); with ELK1, 1.34 fold enrichment (6-mer frequency, TF over GST control); with GABPA, 1.37 fold enrichment (6-mer frequency, TF over GST control); with ERG, 1.31 fold enrichment (6-mer frequency, TF over GST control); in the test with ELF1, 1.34 fold enrichment (6-mer frequency, TF over GST control); with EHF it was 1.23 fold enrichment (6-mer frequency, TF over GST control). For the same sequence, the binding signal with SPI1 is 1.27 fold enrichment (6-mer frequency, TF over GST control); with SPIB, 1.4 fold enrichment (6-mer frequency, TF over GST control); with ELK3, 1.32 fold enrichment (6-mer frequency, TF over GST control).

For the sequence CTGCTT, the binding signal in the test with FLI1 is 1.69 fold enrichment (6-mer frequency, TF over GST control); in the test with ELK1, 1.57 fold enrichment (6-mer frequency, TF over GST control); in the test with GABPA, 1.59 fold enrichment (6-mer frequency, TF over GST control); with ERG it was 1.6 fold enrichment (6-mer frequency, TF over GST control); in the test with ELF1 it was 1.65 fold enrichment (6-mer frequency, TF over GST control); in the test with EHF, 1.88 fold enrichment (6-mer frequency, TF over GST control). For the same sequence, the binding signal was 1.75 fold enrichment (6-mer frequency, TF over GST control) in the test with SPI1; 1.54 fold enrichment (6-mer frequency, TF over GST control) with SPIB; 1.58 fold enrichment (6-mer frequency, TF over GST control) in the test with ELK3.

With TCTCGA, the binding signal in the test with FLI1 is 1.35 fold enrichment (6-mer frequency, TF over GST control); in the test with ELK1, 1.34 fold enrichment (6-mer frequency, TF over GST control); with GABPA, 1.42 fold enrichment (6-mer frequency, TF over GST control); with ERG it was 1.38 fold enrichment (6-mer frequency, TF over GST control); with ELF1, 1.41 fold enrichment (6-mer frequency, TF over GST control); with EHF it was 1.37 fold enrichment (6-mer frequency, TF over GST control). Moreover, the binding signal with SPI1 is 1.36 fold enrichment (6-mer frequency, TF over GST control); with SPIB, 1.43 fold enrichment (6-mer frequency, TF over GST control); with ELK3, 1.31 fold enrichment (6-mer frequency, TF over GST control).

Consider CTCTTC, for which the binding signal with FLI1 was 1.62 fold enrichment (6-mer frequency, TF over GST control); with ELK1, 1.64 fold enrichment (6-mer frequency, TF over GST control); with GABPA it was 1.66 fold enrichment (6-mer frequency, TF over GST control); in the test with ERG it was 1.71 fold enrichment (6-mer frequency, TF over GST control); with ELF1, 1.66 fold enrichment (6-mer frequency, TF over GST control); with EHF, 1.69 fold enrichment (6-mer frequency, TF over GST control). In addition, the binding signal was 1.6 fold enrichment (6-mer frequency, TF over GST control) with SPI1; 1.84 fold enrichment (6-mer frequency, TF over GST control) with SPIB; 1.66 fold enrichment (6-mer frequency, TF over GST control) in the test with ELK3.

For TAAATT, the binding signal was 1.26 fold enrichment (6-mer frequency, TF over GST control) with FLI1; 1.22 fold enrichment (6-mer frequency, TF over GST control) in the test with ELK1; 1.2 fold enrichment (6-mer frequency, TF over GST control) with GABPA; 1.22 fold enrichment (6-mer frequency, TF over GST control) with ERG; 1.27 fold enrichment (6-mer frequency, TF over GST control) in the test with ELF1; 1.32 fold enrichment (6-mer frequency, TF over GST control) with EHF. Moreover, the binding signal with SPI1 is 1.22 fold enrichment (6-mer frequency, TF over GST control); with SPIB, 1.3 fold enrichment (6-mer frequency, TF over GST control); with ELK3, 1.31 fold enrichment (6-mer frequency, TF over GST control).
